# Compounds without any hit were thinned out: in the full panel of roughly 83,000, 20% have a hit.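 Assay: single dose, 48 h. Readout: percent growth (0 = no net growth; negative = cell death). Active: <10.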 Calls of active or inactive are those of the source.
# System: MDA-MB-435 melanoma
# Experiment: NCI-60 one-dose screen, 48 h (100 = growth as untreated, 0 = no growth, -100 = all killed)
# Conditions: 10 µM
row,SMILES,growth
1,CCN1CCN(Cc2ccc(C(=O)Nc3cccc(-c4cn(-c5ccc6oc(=O)ccc6c5)nn4)c3)cc2C(F)(F)F)CC1,-100% (active)
2,COc1cc2oc(-c3cccc(C(=O)Nc4ccc(Cl)cc4)c3)cc(=O)c2c(OCCNC(=O)CNC(=O)OC(C)(C)C)c1OC,66.7% (inactive)
3,O=C(NO)c1ccc(CN2CCN(c3nc(-c4ccccc4)c4ccccc4n3)CC2)cc1,27.8% (inactive)
4,COC[C@@H](CC(C)C)N=C1NC(=O)/C(=C/c2ccc3ncsc3c2)N1,12.7% (inactive)
5,O=C(/C=C/Nc1ccc(F)cc1F)c1ccc2c(c1)Nc1ccccc1S2,9.72% (active)
6,COc1ccc(-c2cc(C(=O)N=Nc3c(O)[nH]c4ccc(F)cc34)c3ccccc3n2)cc1,65.2% (inactive)
7,COc1cc(C2CC(c3ccccc3)=Nc3c(N)nc(N)nc3N2)ccc1Oc1nc(Nc2ccc(F)cc2)nc(N(C)C)n1 (stereo not drawn),15.4% (inactive)
8,COc1ccc(-c2cc(C(=O)N=Nc3c(O)[nH]c4ccccc34)c3ccccc3n2)cc1,0.986% (active)
9,Cc1ccc(CSc2nc(Cl)c(C#N)c(-c3ccc(F)cc3)n2)cc1,99.7% (inactive)
10,O=C(Nc1ccc(I)cc1)Nc1nc2ccc([N+](=O)[O-])cc2s1,-96.1% (active)
11,O=C(Nc1nc2ccccc2s1)c1ccc(Br)cc1,88.8% (inactive)
12,O=c1oc2ccccc2cc1-c1csc(N=Nc2c(O)[nH]c3ccc(Br)cc23)n1,102% (inactive)
13,COc1cccc(-c2ccc(/C=N/NC(=O)c3[nH]c4ccc(Br)cc4c3-c3ccccc3)o2)c1,-30.7% (active)

# Source: PubChem BioAssay (NCI)
